Active and inactive are the calls of the source. The call rests on the fitted dose curve; in most records, active means well fitted activation curve with a large enough effect; inconclusive means small, poorly fitted or top-dose-only effect; inactive means no such curve, though single readings can be large or run the other way.
What follows are compounds tested against Parathyroid hormone/parathyroid hormone-related peptide receptor (Homo sapiens) (UniProt Q03431) (assay: qHTS for PTHR1 Agonists: Optimization Screen against the NCGC LOPAC library (AID 1347079)). Settings: HEK293 GP2 PTHR1 GloSensor cAMP luminescence, 1 h; series mostly up to 57.1 µM.
Excerpt: The goal of the proposed studies is to discover new compounds that act as potent agonists on the parathyroid hormone receptor type-1 (PTHR1). The PTHR1 plays critical roles in maintaining blood calcium and phosphate levels, as well as in controlling bone remodeling. PTHR1 agonists could thus be useful for treating diseases such as hypoparathyroidism and osteoporosis. In the former disease, an agonist drug would help maintain normal blood calcium and phosphate levels under conditions of parathyroid hormone deficiency. In the latter disease, an agonist drug would stimulate new bone formation and thus reduce the risk of fracture, under conditions of bone fragility, as occurs in aging. We performed an optimization assay of the quantitative high-throughput screening (qHTS) for the parathyroid hormone receptor type-1 (PTHR1) against the NCGC LOPAC library collection of […] compounds using a unique HEK-293-derived cell line (GP2) that expresses the PTHR1 and a GloSensor cAMP reporter construct. Increase in signal (activation / agonist) is the desired outcome for compounds of interest. NIH Chemical Genomics Center [NCGC] NIH Molecular Libraries Probe Production Centers Network [MLPCN] MLPCN Grant: P01 DK011794 Assay Submitter (PI): Thomas Gardella PhD, Massachusetts General Hospital
Reagents / Controls: M-PTH (1-15) peptide hormone fragments was provided by the assay provider and was used as a control. Column 1 was treated with M-PTH titration (1:2 dilution) beginning with a final concentration of 10uM. Column 2 was treated with M-PTH final concentration of 10uM. Columns 3 and 4 were treated with DMSO only to assess background and noise signal. Assay Steps: Four microLiter of cells suspension was dispensed in a 1536-well assay plate at a final density of 3000 cells/well. The plates were incubated overnight, after which 4uL of 0.5mM of BloTium Luciferin plus 0.5mM IBMX was added. Next, the plate was incubated at 37C for 1hr before 23nL of compound (at various final concentrations from 40uM to 0.32uM) and control were added using a 1536-well array Kalypsys pin-tool. The treated plates were again incubated at 37C for another hour. Luminescence signal was obtained using the PerkinElmer ViewLux plate reader after 15min or room temperature incubation.

Sequence of Parathyroid hormone/parathyroid hormone-related peptide receptor (Homo sapiens) (Q03431 whole entry, looked up): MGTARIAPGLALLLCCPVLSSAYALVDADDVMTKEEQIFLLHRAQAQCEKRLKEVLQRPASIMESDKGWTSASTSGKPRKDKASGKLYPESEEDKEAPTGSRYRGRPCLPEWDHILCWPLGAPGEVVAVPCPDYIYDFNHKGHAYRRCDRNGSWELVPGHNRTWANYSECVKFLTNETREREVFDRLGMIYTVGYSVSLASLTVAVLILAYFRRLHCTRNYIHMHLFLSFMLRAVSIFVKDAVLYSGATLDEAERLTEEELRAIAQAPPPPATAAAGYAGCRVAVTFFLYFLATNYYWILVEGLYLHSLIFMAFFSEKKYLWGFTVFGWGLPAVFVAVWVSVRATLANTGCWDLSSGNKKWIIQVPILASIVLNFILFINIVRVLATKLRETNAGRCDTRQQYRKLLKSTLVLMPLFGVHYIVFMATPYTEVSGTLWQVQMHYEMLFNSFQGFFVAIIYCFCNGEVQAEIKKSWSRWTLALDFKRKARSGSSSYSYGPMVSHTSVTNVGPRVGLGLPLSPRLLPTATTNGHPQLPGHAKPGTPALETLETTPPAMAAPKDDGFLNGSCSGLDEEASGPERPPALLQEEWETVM

| Compound | outcome |
| --- | --- |
| c1ccc2sc(C3(N4CCCCC4)CCCCC3)cc2c1 | inactive |
| CN1C2CCC1CC(OC(=O)c1cc(Cl)cc(Cl)c1)C2 (stereo not given) | inactive |
| Clc1cnc(Oc2ccc(Oc3ncc(Cl)cc3Cl)cc2)c(Cl)c1 | inactive |
| Oc1ccc2c3c1O[C@H]1c4[nH]c5c(c4C[C@@]4(O)[C@@H](C2)N(CC2CC2)CC[C@]314)C[C@@]1(O)[C@H]2Cc3ccc(O)c4c3[C@@]1(CCN2CC1CC1)[C@H]5O4 | inactive |
| CCCN(CCC)C1CCc2ccc(O)cc2C1 (stereo not given) | inactive |
| c1ccc(C2(c3ccccc3)CC2C2=NCCN2)cc1 (stereo not given) | inactive |
| O=C(O)Cc1cnc[nH]1 | inactive |
| O=C(Cc1ccc(Cl)c(Cl)c1)N1CCCCC1CN1CCCC1 (stereo not given) | inactive |
| CNCCc1c[nH]c2ccc(O)cc12 | inactive |
| CN[C@@H]1C[C@@H](c2ccc(Cl)c(Cl)c2)c2ccccc21 | inactive |
| CC(C)Oc1cccnc1N(C)C1CCN(Cc2ccccc2)CC1 | inactive |
| C[C@]12N[C@H](Cc3ccccc31)c1ccccc12 | inactive |
| C[C@@H]1O[C@H](C[N+](C)(C)C)C[C@H]1O | inactive |
| CC[C@@H](C(N)=O)N1CCCC1=O | inactive |
| S=C(NC1CCCCC1)N1CCC(c2cnc[nH]2)CC1 | inactive |
| CCCCc1ccc(C(=O)O)nc1 | inactive |
| CC1=NN=C(c2ccc(N)cc2)c2cc3c(cc2C1)OCO3 | inactive |
| CS(=N)(=O)CC[C@H](N)C(=O)O (stereo not given in full) | inactive |
| NC(=O)CN1CC(O)CC1=O (stereo not given) | inactive |
| C/C=C(/C)C(=O)O[C@H]1C(C)=C2[C@H]([C@@H]1OC(=O)CCCCCCC)[C@@](C)(OC(C)=O)C[C@H](OC(=O)CCC)[C@@]1(O)[C@H]2OC(=O)[C@@]1(C)O | inactive |

| Compound | outcome |
| --- | --- |
| O=C(O)[C@@H]1CCN1 | inactive |
| c1ccc(CCCN2CCN(CCOC(c3ccccc3)c3ccccc3)CC2)cc1 | inactive |
| COc1cc(C(O)CN)ccc1O (stereo not given) | inactive |
| CC(=O)NCCc1c[nH]c2ccccc12 | inactive |
| NC(CP(=O)(O)O)C(=O)O (stereo not given) | inactive |
| O=C(N[C@H]1CN2CCC1CC2)c1ccc(Cl)cc1 | inactive |
| CC(=O)[C@H]1CCC2C3CC[C@H]4C[C@H](O)CC[C@]4(C)C3CC[C@@]21C (stereo not given in full) | inactive |
| Cn1cnc(CCN)c1 | inactive |
| CC(C)NC(C)Cc1ccc(I)cc1 (stereo not given) | inactive |
| NCc1cc(=O)[nH]o1 | inactive |
| NC(CCP(=O)(O)O)C(=O)O (stereo not given) | inactive |
| COC(=O)[C@@H](N)CCCN=C(N)N[N+](=O)[O-] | inactive |
| NCCc1c[nH]c2ccc(O)cc12 | inactive |
| NC(N)=NOCCC(N)C(=O)O (stereo not given) | inactive |
| NC1CCc2cc(O)c(O)cc2C1 (stereo not given) | inactive |
| CC(Cc1ccc(O)cc1)NCC(O)c1cc(O)cc(O)c1 (stereo not given) | inactive |
| NC(=NCCC[C@H](N)C(=O)O)N[N+](=O)[O-] | inactive |
| NCCc1c[nH]c2ccccc12 | inactive |
| Cc1nccc2c1[nH]c1ccccc12 | inactive |
| CC[C@@]1(O)C(=O)OCc2c1cc1n(c2=O)Cc2cc3ccccc3nc2-1 | inactive |

Source: PubChem BioAssay (NCATS)
